Measured values as given in PubChem BioAssay AID686978 (National Center for Advancing Translational Sciences (NCATS), 2013).
In all, about 420,000 compounds went through this assay and about 64,000 (15%) were called active. Inconclusive results (about 27%) are left out. Calls come from the whole dose curve; as a rule, active = well fitted inhibition curve with a large enough effect; inconclusive = small, poorly fitted or top-dose-only effect; inactive = flat fitted curve, though single readings scatter. A selection follows.

Assay: qHTS for Inhibitors of human tyrosyl-DNA phosphodiesterase 1 (TDP1): qHTS in cells in absence of CPT; note: nearly all actives have a fitted effect of over 55% in size
Conditions: DT40 Tdp1-/- hTDP1 cells, no CPT, ATP luminescence, 48 h; activity change, negative = growth inhibition: at 46.2 µM (top of the series)
In short: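 A cellular qHTS used chicken DT40 cells lacking endogenous Tdp1 but carrying stably transfected human TDP1. Compounds were applied without camptothecin, and cell growth kinetics were judged by ATP-dependent luminescence after ≥48 hr.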
% is set by controls: 0 for no effect and ±100 for the full control effect; potency is the fitted concentration of half-maximal effect.

Structure (SMILES)	Potency	activity change, negative = growth inhibition
CN(C(=O)c1cccc(NC(=O)C2CCN(C(=O)OC(C)(C)C)CC2)c1)C1CCC1	–	-24.9% (inactive)
COC(=O)CN1C(C)=Nc2ccc(Br)cc2C1c1ccccc1 (centres undefined)	–	-22.8% (inactive)
CCN(CC)c1ccc(NC(=O)Cn2nc3c(cc2=O)CCCC3)c(C)c1	–	-5.62% (inactive)
CCCCOc1ccc(Cl)cc1CSc1nncn1N	–	-20.7% (inactive)
CC(=O)Nc1ccc(S(=O)(=O)N(C)CC(=O)NCCC2=CCCCC2)cc1	–	-7.69% (inactive)
O=C(Nc1ccccc1)N(Cc1cccnc1)Cc1ccco1	–	-2.21% (inactive)
O=C(Nc1ncc2c(n1)CC(c1ccco1)CC2=O)c1ccc(Cl)cc1 (centres undefined)	–	-25.7% (inactive)
CC(=O)Nc1ccc(S(=O)(=O)N(CCc2ccccc2)CC(=O)N/N=C/c2ccc(C(=O)O)cc2)cc1	–	-16.1% (inactive)
OC(COCCC12CC3CC(CC(C3)C1)C2)CN1CCCCC1 (centres undefined)	16.4 µM (active)	–
COc1cccc(C(NC(C)=O)c2nc(-c3ccccc3OC)cs2)c1 (centres undefined)	–	-25.4% (inactive)
CCOc1cccc(NC(=O)CC#N)c1	–	-6.7% (inactive)
COc1ccc(Nc2nc(Cl)nc(NCc3ccco3)n2)cc1	–	-25.1% (inactive)
Cc1ccc(OCCOCCOc2ccc(Br)cc2/C=N\NC(=O)c2ccncc2)cc1	18.4 µM (active)	–
CN(C)Cc1c(C#N)c2ccccc2n1C	–	-1.73% (inactive)
COc1ccc(CCNC(=O)CN(c2ccccc2)S(C)(=O)=O)cc1OC	–	9.69% (inactive)
C=CCOC(=O)C1=C(C)NC(SCC(=O)OCC)=C(C#N)C1c1ccc(C)cc1 (centres undefined)	–	-15.5% (inactive)
Cc1nn(-c2ccccc2)c(CC(C)(C)C(=O)O)c1C(=O)O	–	-4.67% (inactive)
O=c1oc(-c2ccco2)nc2sc3c(c12)CCCCC3	–	-13.5% (inactive)
C[C@H]1COc2cc(N3CCSCC3)ccc2S(=O)(=O)N1	–	-28.5% (inactive)
O=C(Nc1cccc(Cl)c1)OCc1ccccn1	–	3.36% (inactive)
CSc1ccccc1NC(=O)CCS(=O)(=O)c1nc(-c2cccs2)cc(C(F)(F)F)n1	11.6 µM (active)	–
CCOc1ccc(N2CC(C(=O)NCCN3C(=O)S/C(=C\c4cccnc4)C3=O)CC2=O)cc1 (centres undefined)	–	-19.7% (inactive)
O=C(CCSCCc1ccccn1)Nc1nccs1	–	-24.1% (inactive)

Structure (SMILES)	Potency	activity change, negative = growth inhibition
CC(C)(C)n1c(=O)[nH]c2c(c1=O)CCC2	–	5.73% (inactive)
O=C(N[C@@H]1C/C=C\C[C@@H](CC(=O)N(CCO)Cc2ccccc2)C(=O)N[C@H](Cc2ccccc2)COC1=O)OCC1c2ccccc2-c2ccccc21	4.61 µM (active)	–
Cc1cc(C)c(C#N)c(SCC(=O)Nc2ccccc2)n1	–	-16.2% (inactive)
CN(Cc1ccccc1)C(=O)c1cn(C)c2ccc(S(=O)(=O)N(C)C3CCCCC3)cc2c1=O	–	-14.9% (inactive)
CC(C)C(NC(=O)c1ccc(Cl)cc1)C(=O)O (centres undefined)	–	7.61% (inactive)
CC(C)OC(=O)C(C#N)c1nc2ccccc2nc1N1CCN(Cc2ccccc2)CC1 (centres undefined)	23.1 µM (active)	–
Cc1cccc(-n2c(C)cc(/C=N/NC(N)=S)c2C)c1	5.8 µM (active)	–
COc1ccc(CNc2nc(-c3ccccc3)nn2C(=O)c2ccccc2OC)cc1	18.4 µM (active)	–
CCOC(=O)C1(Cc2ccccc2C)CCCN(S(C)(=O)=O)C1 (centres undefined)	–	10.4% (inactive)
Cc1ccc(-c2noc(CC(c3ccccc3)c3ccccc3)n2)cc1	–	-11.5% (inactive)
O=C(OCC(=O)N1CCOCC1)c1ccc(N2CCOCC2)c([N+](=O)[O-])c1	–	-2.15% (inactive)
CC(=O)c1cc(C#N)c(N2CCCCC2)nc1C	–	-19.2% (inactive)
O=C(CSc1ncn[nH]1)NCc1ccc2c(c1)OCO2	–	7.22% (inactive)
Cc1ccc(-c2ccc(CN3C(C)C(=O)N(Cc4cn(CCC5OCCCO5)nn4)CCS3(=O)=O)cc2)cc1 (centres undefined)	23.1 µM (active)	–
Cn1c(-c2ccco2)nc2cc3ccccc3cc21	20.6 µM (active)	–
COc1ccc(CCNC2=C(Cl)C(=O)N(Cc3ccccc3)C2=O)cc1OC	20.6 µM (active)	–
COc1ccc(CCNC(=O)c2ccccc2-c2ccccc2C(=O)O)cc1OC	–	-10.3% (inactive)
CCC(CC)NC(=O)/C=C/c1cccc([N+](=O)[O-])c1	–	-26.5% (inactive)
CN(C)c1ccc(C2Nc3ccccc3C(=O)N2NS(=O)(=O)c2ccccc2)cc1 (centres undefined)	–	-1.24% (inactive)
Cc1c(-c2ccccc2)cn2c1-c1ccc(C)n1CC2	16.4 µM (active)	–
Cc1cccnc1NC(=O)c1cccc(S(=O)(=O)N2CCN(c3ccc(F)cc3)CC2)c1	16.4 µM (active)	–
CC(=O)c1ccc(NC(=O)C2CCCN2S(=O)(=O)c2cccs2)cc1 (centres undefined)	–	-19.4% (inactive)
Cc1cccc(C)c1NC(=O)CNC(=O)C1CCCC1	–	-2.99% (inactive)

Structure (SMILES)	Potency	activity change, negative = growth inhibition
COc1ccccc1C1CN(Cc2ccccc2O)Cc2ccccc2O1 (centres undefined)	–	-21.5% (inactive)
O=C(CCc1nc2ccccc2c(=O)[nH]1)OCC(=O)c1cccc(Cl)c1	–	-24.5% (inactive)
O=S(=O)(NC1CC2CCC1C2)c1ccc(Cl)cc1 (centres undefined)	–	-3.07% (inactive)
O=S(=O)(N1CCOCC1)N1CCN(c2ccccc2F)CC1	–	-6.21% (inactive)
O=C(O)/C=C/C(=O)NNc1ccc([N+](=O)[O-])cc1	18.4 µM (active)	–
C=CS(=O)c1sc(Cl)c(N2CCOCC2)c1[N+](=O)[O-] (centres undefined)	1.03 µM (active)	–
Cc1cc(C)c2c(Cn3ccnc3)cc(=O)oc2c1	–	-22.5% (inactive)
COc1ccc(S(=O)(=O)Nc2cccnc2)c(Cl)c1Cl	–	-22.8% (inactive)
N#Cc1nc(COc2ccc(-c3ccccc3)cc2)oc1NCc1cccnc1	25.9 µM (active)	–
O=S(=O)(NCc1cccnc1)c1ccc(Br)s1	–	-14.7% (inactive)
O=C(CSc1ccc2nnc(-c3ccccc3)n2n1)N1CCCc2ccccc21	–	-28% (inactive)
CCC1S/C(=N/N=C/c2ccco2)NC1=O (centres undefined)	–	-3.68% (inactive)
O=C1c2ccccc2-c2ccccc2NC1O (centres undefined)	–	11% (inactive)
O=C(CCN1CCCO1)N1CCCC(N2CCN(c3cccc(C(F)(F)F)c3)CC2)C1 (centres undefined)	–	1.53% (inactive)
CN(C)c1cccc(C(=O)N2CCC(n3nccc3NC(=O)C3CCOC3)CC2)c1 (centres undefined)	–	1.6% (inactive)
COc1ccc(NC(=O)c2cc3cc(C)ccc3n2C)cc1	–	-27.1% (inactive)
CCc1nc2ccc(C(=O)N3CCC(O)(Cc4ccccc4)CC3)cn2c1N(C)C(=O)Cc1ccccc1	–	-26.2% (inactive)
C/C(CC(=O)Nc1cccc(C(F)(F)F)c1)=N\NC(=O)C(=O)NCC(C)C	–	4.51% (inactive)
Cc1noc(C)c1-c1nccc(N2CCOCC2)n1	–	-3.85% (inactive)
CC(C)c1ccc(C(=O)NCCCc2ccccc2)cc1	–	-16.9% (inactive)
Cc1ccccc1Nc1c([N+](=O)[O-])ccc2nonc12	–	-9.27% (inactive)
O=C(CCN1C(=O)C2C3CCC(C3)C2C1=O)Nc1ccc(Cl)cc1Cl (centres undefined)	–	-25.1% (inactive)
C[C@H]1CN([C@@H](C)CO)C(=O)CCCn2nncc2CO[C@@H]1CN(C)Cc1ccc(Oc2ccccc2)cc1	18.4 µM (active)	–
